Screening results (PubChem)
HCMV antiviral: human cytomegalovirus inhibition; HFF cells, HCMV-luciferase reporter, 72 h; stronger effect = lower value; activity change, negative = inhibition, % at 57.5 µM; 4.5% of 410,000 active; in the data active = activity change below about -60%; inconclusive = no clear call, values can overlap the other calls; inactive = above about -39%
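Two compound doses tested in HFFs infected with HCMV-luciferase, MOI 1 PFU/cell, 72 h at 37C. Lysate luminescence read with OneGlo; data normalized against buffer-only and 10uM Salinomycin inhibitor controls.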
VACV mCherry inh: inhibitors of vaccinia virus infection (mCherry reporter signal); Vaccinia virus mCherry reporter infection, fluorescence; Potency, µM (doses to about 36.5 µM), for inactives: at the top dose activity change, negative = inhibition, most hits filed as inhibitors; 0.63% of 310,000 active; calls by dose curve; tested in A549 cells; also: potency is read from the fitted curve at half-maximal effect; nearly all actives have a fitted effect of over 35% in size
FMDV antiviral: antivirals against foot and mouth disease virus | 1.2% of 410,000 active | AID 1159524 | FMDV antiviral cell-based qHTS | Potency, µM (titrated, usually from 57.9 µM), without a hit: top-dose activity change, negative = inhibition, hits mostly inhibitors; calls by dose curve; tested in HEK293T cells; also: read-out not given here; potency is read from the fitted curve at half-maximal effect; nearly all actives have a fitted effect of over 45% in size
HCV inh: inhibitors of hepatitis C virus infection | Huh7.5.1 HCVcc-Cre infection, luciferase reporter, 44 h | Potency, µM (series often up to 41.8 µM), without a hit: at the top dose activity change, negative = inhibition, hits mostly inhibitors | 3.4% of 340,000 active; active = well fitted inhibition curve with a large enough effect; inconclusive = small, poorly fitted or top-dose-only effect, or another doubt; inactive = no such curve, though single readings can be large or run the other way; also: potency is read from the fitted curve at half-maximal effect
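Luciferase read-out (15 sec integration) after a 15 min room-temperature substrate step quantifies HCVcc-Cre infection. Cells, 1,000 per well, had compound added 4 h post-plating, then virus at ~0.5 moi, and were cultured 44 h.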
Vaccinia Venus: inhibitors of vaccinia virus (Venus reporter). Vaccinia virus Venus reporter expression, fluorescence. Potency, µM (series often up to 36.5 µM), for inactives: at the highest dose activity change, negative = inhibition, actives largely listed as inhibitors. 0.46% of 330,000 active. AID 720580; calls by dose curve; tested in A549 cells; also: potency is read from the fitted curve at half-maximal effect; nearly all actives have a fitted effect of over 30% in size
* hit, by the source's call; i = inactive; ? = inconclusive; . = no result given. Shown are actives, neighbours in structure and some others; about 7.3% of the full set was active somewhere. % is scaled to controls: 0 for no effect and ±100 for the full control effect.

SMILES	HCMV antiviral	VACV mCherry inh	FMDV antiviral	HCV inh	Vaccinia Venus
Cc1ccc(OCC(=O)N(Cc2ccc(N(C)C)cc2)CC2CCCO2)cc1C (configuration not stated)	-7	-13%	-4%	.	-5%
CCOC(=O)C(C)Sc1nnc2ccc3ccccc3n12 (configuration not stated)	-86*	-4%	37%	.	-2%
CCC1CN(C(=O)NCc2cccc(OC)c2)c2ccccc2O1 (configuration not stated)	-8	4%	-21%	?	-11%
O=C(Nc1cccnc1)C1(F)C(F)(F)C(F)(F)C(F)(F)C(F)(F)C1(F)F	40	.	-21%	3.2µM*	-25%
CC1CCCCN1S(=O)(=O)c1cc2c(=O)nc3ccccn3c2cc1Cl (configuration not stated)	-2	-7%	-13%	.	1%
Nc1ccc(C(=O)N/N=C/c2sc(N3CCOCC3)nc2-c2ccccc2)cc1	-3	-13%	-6%	?	-8%
COc1ccc2ccccc2c1CNCc1ccc(C)cc1	4	-9%	-22%	?	0%
COc1ccc(C(=O)NCC(c2ccco2)S(=O)(=O)c2cccs2)cc1 (configuration not stated)	12	-9%	12%	.	-3%
Cc1cccc(-n2c(O)c(C=Nc3cc(O)ccc3C)c3ccccc3c2=O)n1	?	-2%	-17%	5%	-11%
COc1ccc(-n2c(-c3ccccc3F)nc3ccccc3c2=O)cc1	-13	i	-23%	.	-10%
Cc1cc(OC(C)C(=O)NCc2cccnc2)c2c(C)c(Cc3ccccc3)c(=O)oc2c1 (configuration not stated)	?	.	5%	13µM*	.
COc1ccc(NC(=O)c2cc3ccccc3o2)c(OC)c1	41	-5%	19%	.	-11%
Cc1ccccc1Cn1cnc2c(cnn2C(C)(C)C)c1=O	6	.	0%	?	-19%
Nc1cccc(-c2cn3ccsc3n2)c1	?	-6%	35%	.	-4%
O=C(Cc1ccccc1)NCC(=O)OCC(=O)c1ccc2ccccc2c1	.	34%	.	.	4%
COc1ccc2c(c1)-c1nc(-n3ncc(C(=O)N(C)CC4CCCN(C)C4)c3C3CC3)ncc1CC2 (configuration not stated)	.	-12%	0%	.	-3%
CCNc1ncc2nc(C)c(=O)n(C)c2n1	.	.	-5%	.	.
COc1ccc(-c2cnc(SCC(=O)Nc3nc(C(C)(C)C)cs3)n2Cc2ccco2)cc1	-19	.	?	4.5µM*	-17%
Cc1ccc(C2CC(=O)N(Cc3ccccc3F)c3c2c(C)nn3-c2nc(C)cc(C)n2)cc1 (configuration not stated)	-14	-14%	-9%	.	-5%
CO[C@H]1C=C2CCN(C)[C@H]2C2c3cc4c(cc3C(=O)O[C@@H]21)OCO4 (some centres not stated)	-63*	-1%	12%	-2%	-11%
Cn1c(=O)n(C)c2cc(N3CCCCC3)c(NC(=O)c3c(F)cccc3F)cc21	-1	-9%	-22%	.	-6%
Cc1ccccc1NC(=O)Cc1nc(COC(=O)c2cc([N+](=O)[O-])ccc2NCCO)cs1	-4	i	?	8.9µM*	-15%
CSCCC(NS(=O)(=O)c1ccc2c(c1)oc(=O)n2C)C(=O)N1CCN(c2cc(Cl)ccc2C)CC1 (configuration not stated)	22	-21%	-14%	.	-14%
COc1ccccc1C1CCN(Cc2ccc3ccccc3c2)CC1	-67*	-20%	?	-13%	-12%
COc1ccc(CNc2ncnc3sccc23)cc1	-73*	i	?	?	-18%
SMILES	HCMV antiviral	VACV mCherry inh	FMDV antiviral	HCV inh	Vaccinia Venus
COc1cc2nc(N(C)C)c(CNCCc3c[nH]c4ccccc34)cc2c(OC)c1OC	.	-10%	0%	.	2%
Cc1nn(-c2ccccc2)c(N2CCCC2)c1/C=N/NC(=O)c1cc2ccccc2cc1O	2	-30%	40µM*	?	-15%
COc1ccc(S(=O)(=O)N(CC(=O)Nc2cccc(C)c2)c2ccc(C)cc2)cc1OC	5	-10%	-15%	.	-2%
O=[N+]([O-])c1nn(-c2ccc3c(c2)OCCO3)n(O)c1=NC1CCCCCC1	?	.	-11%	-27%	.
CCN(CC(=O)Nc1ccc(NC(C)=O)cc1)C(=O)c1oc2ccccc2c1C	-14	-15%	-7%	6%	-14%
Cn1cc(CNC2CCN(c3cccc(NC(=O)c4cccnc4)c3)CC2)cn1	.	-9%	-8%	.	-2%
Cc1cccc(CCN=c2c([N+](=O)[O-])nn(-c3ccccc3)n2O)c1	-36	.	-17%	?	.
CN(C)S(=O)(=O)c1ccc(NC(=O)Cc2ccc(S(=O)(=O)N3CCOCC3)s2)cc1	-37	i	-9%	12%	-8%
CNc1ccc2ncc(-c3cccc(C(=O)N(C)C)c3)n2n1	-75*	0%	-4%	.	-18%
COc1ccc(NC(=O)Cn2c(=O)n(-c3cccc(C(F)(F)F)c3)c(=O)c3sccc32)cc1	-33	-23%	-24%	.	-22%
Cc1cccc(N(CC(=O)NCCc2ccccc2)S(=O)(=O)c2ccccc2)c1C	-10	-23%	-13%	.	-7%
O=C(Nc1cccc(Cl)c1)OCc1cn(-c2ccccc2)nn1	-15	-2%	2.5µM*	?	2%
Cc1ccc2nc(-c3ccc4c(c3)NC(=O)CO4)cn2c1	83	i	0%	4%	-8%
Cc1c(Nc2ccc3nonc3c2[N+](=O)[O-])c(=O)n(-c2ccccc2)n1C	-17	10%	-13%	6%	5%
COCc1c(C(=O)OCC(=O)N2c3ccccc3NC(=O)C2(C)C)oc2ccccc12	7	.	25µM*	?	.
CC1CC(NC2=NCCS2)CC(C)(C)C1 (configuration not stated)	-66*	i	-23%	-13%	-24%
Cc1ccc(Cn2c(=N)c(C(=O)NCc3ccco3)cc3c(=O)n4ccccc4nc32)cc1	5	11%	-2%	11µM*	11%
CN(C)c1ccc(CNC(=O)c2ccc(Cn3c(=O)c4cccn4c4cccnc43)cc2)cc1	81	-24%	-12%	.	-22%
CCCSc1nc(N)nc2c1ncn2C1OC(CO)C(O)C1O (configuration not stated)	-70*	i	-2%	4%	-14%
